PubChem BioAssay (NCI)
About 83,000 compounds went through this panel and 20% of them were active in at least one assay; those are over-represented in the sample as a whole.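 The endpoint reported here, percent growth, reads 100 for growth as untreated, 0 for no net growth and -100 for all cells dead.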 Values without a mark were called inactive. The source made the active and inactive calls. How the source made its calls: active means growth percent below 10; inactive means the rest.

Experiments:
Experiment in all cases: NCI-60 one-dose screen, 48 h (100 = growth as untreated, 0 = no growth, -100 = all killed)
Settings in all cases: 10 µM unless noted
[1] = test system: DU-145 prostate
[2] = test system: K-562 leukemia
[3] = test system: MALME-3M melanoma
[4] = test system: MDA-MB-231 breast
[5] = test system: RXF 393 renal
[6] = test system: SF-268 CNS
[7] = test system: SF-295 CNS
[8] = test system: SF-539 CNS
[9] = test system: UACC-257 melanoma
[10] = test system: M14 melanoma
[11] = test system: HCT-15 colon
[12] = test system: HT29 colon
[13] = test system: SNB-75 CNS
[14] = test system: SNB-19 CNS
[15] = test system: U251 CNS
[16] = test system: PC-3 prostate
[17] = test system: SK-MEL-5 melanoma
[18] = test system: UACC-62 melanoma
[19] = test system: LOX IMVI melanoma
[20] = test system: SK-MEL-28 melanoma

CNC(=O)c1cc(Oc2cccc3nc(NC(=O)Nc4cc(C(F)(F)F)ccc4Cl)ccc23)ccn1
growth [1]: 78.6%
growth [2]: 80.9%
growth [3]: 69.2%
growth [4]: 49.1%
growth [5]: 73.7%
growth [6]: 74.9%
growth [7]: 106%
growth [8]: 32.6%
growth [9]: 98.3%
growth [10]: 95.1%
growth [11]: 90%
growth [12]: 89.8%
growth [13]: 68.9%
growth [14]: 102%
growth [15]: 70.4%
growth [16]: 96.5%
growth [17]: 80.2%
growth [18]: 96.3%
growth [19]: 63.9%
growth [20]: 92.4%

CCCCCCCC/C=C\CCCCCCCCOc1ccc(CC(=O)NCC[N+]2(C)CCOCC2)cc1
growth [1]: 88.5%
growth [2]: 62.8%
growth [3]: 80.9%
growth [4]: 68%
growth [5]: -38.6% (active)
growth [6]: 70.2%
growth [7]: 85.7%
growth [8]: 81.1%
growth [9]: 96.9%
growth [10]: 81.4%
growth [11]: 90.8%
growth [12]: 36.9%
growth [13]: 41.2%
growth [14]: 38.7%
growth [15]: 15.4%
growth [16]: 12.5%
growth [17]: 99%
growth [18]: 57.5%
growth [19]: 84.2%
growth [20]: 93.7%

S=c1[nH]c(=S)c2c(-c3ccccc3)c(-c3ccccc3)oc2[nH]1
growth [1]: 109%
growth [2]: 80.2%
growth [3]: 107%
growth [4]: 99%
growth [5]: 91.2%
growth [6]: 104%
growth [7]: 97.5%
growth [8]: 98.3%
growth [9]: 80.1%
growth [10]: 105%
growth [11]: 99.1%
growth [12]: 102%
growth [13]: 95.2%
growth [14]: 96.2%
growth [15]: 95.9%
growth [16]: 103%
growth [17]: 108%
growth [18]: 93.9%
growth [19]: 96.5%
growth [20]: 105%

CCS/C(Nc1ccccc1)=C(\C#N)C(=O)Nc1ccc(OC)cc1
growth [1]: 33.8%
growth [2]: 7.34% (active)
growth [3]: 55.6%
growth [4]: 44.5%
growth [5]: 39.5%
growth [6]: 39.1%
growth [7]: 32.6%
growth [8]: 29.1%
growth [9]: 58.4%
growth [10]: 15.2%
growth [11]: 16.9%
growth [12]: 6.46% (active)
growth [13]: 18.2%
growth [14]: 23.1%
growth [15]: 16.6%
growth [16]: 47.9%
growth [17]: 17.8%
growth [18]: 27.2%
growth [19]: 36.6%
growth [20]: 58.9%

Cc1cccc(N2CCC(=O)NC2=S)c1
growth [1]: 116%
growth [2]: 112%
growth [3]: 95.9%
growth [4]: 89.9%
growth [5]: 115%
growth [6]: 99.4%
growth [7]: 103%
growth [8]: 96.7%
growth [9]: 105%
growth [10]: 97.3%
growth [11]: 107%
growth [12]: 113%
growth [13]: 92.5%
growth [14]: 99.4%
growth [15]: 104%
growth [16]: 98.3%
growth [17]: 101%
growth [18]: 96.4%
growth [19]: 97.2%
growth [20]: 110%

Ic1ccccc1I
growth [1]: 116%
growth [2]: 103%
growth [3]: 131%
growth [4]: 111%
growth [5]: 100%
growth [6]: 111%
growth [7]: 106%
growth [8]: 104%
growth [9]: 88.3%
growth [10]: 94.3%
growth [11]: 99.8%
growth [12]: 107%
growth [13]: 88.3%
growth [14]: 103%
growth [15]: 99%
growth [16]: 99.7%
growth [17]: 102%
growth [18]: 97.3%
growth [19]: 102%
growth [20]: 108%

CCOC(=O)c1c(C)nc2ccccc2c1/C=C/c1cccs1
growth [1]: 95.5%
growth [2]: 50.3%
growth [3]: 112%
growth [4]: 82.7%
growth [5]: 93.8%
growth [6]: 89.4%
growth [7]: 65.6%
growth [8]: 93.2%
growth [9]: 91.8%
growth [10]: 93.4%
growth [11]: 58.6%
growth [12]: 76.3%
growth [13]: 80.1%
growth [14]: 83.5%
growth [15]: 81.2%
growth [16]: 60.4%
growth [17]: 21%
growth [18]: 50.7%
growth [19]: 73.1%
growth [20]: 106%

CCCCCN(CCCCC)CC(O)c1cc(C)c2ccc3cc(C(C)C)ccc3c2c1 (centres undefined)
growth [1]: -77.1% (active)
growth [2]: -16.2% (active)
growth [3]: 53.9%
growth [4]: -47.6% (active)
growth [5]: -88.2% (active)
growth [6]: -61.7% (active)
growth [7]: 103%
growth [8]: -78.3% (active)
growth [9]: 105%
growth [10]: 20.3%
growth [11]: -86.3% (active)
growth [12]: -43.9% (active)
growth [13]: 75.8%
growth [14]: 7.47% (active)
growth [15]: -87.4% (active)
growth [16]: 53.3%
growth [17]: 79.1%
growth [18]: 91.3%
growth [19]: -93.9% (active)
growth [20]: 88.1%

CCN(CC)c1ccc(/C=N/NC(=O)Cc2ccc(Nc3ccnc(C(F)(F)F)c3)cc2)c(O)c1
growth [1]: 18.3%
growth [2]: 23.1%
growth [3]: 15.5%
growth [4]: 43%
growth [5]: 45.8%
growth [6]: 18%
growth [7]: 17.9%
growth [8]: 17.1%
growth [9]: 37.4%
growth [10]: -18.3% (active)
growth [11]: 33.2%
growth [12]: 33.1%
growth [13]: 5.89% (active)
growth [14]: 30.9%
growth [15]: 25.7%
growth [16]: 53.3%
growth [17]: 27.1%
growth [18]: 20.6%
growth [19]: 6.64% (active)
growth [20]: 31.7%

Oc1c(CN2CCC(N3CCCCC3)CC2)cc(Cc2cc(CN3CCC(N4CCCCC4)CC3)c(O)c3ncccc23)c2cccnc12
growth [1]: 37.1%
growth [2]: 5.46% (active)
growth [3]: 15.4%
growth [4]: 18.3%
growth [5]: 57.5%
growth [6]: 27.9%
growth [7]: 31.1%
growth [8]: -55.4% (active)
growth [9]: 57.2%
growth [10]: -26% (active)
growth [11]: 20.6%
growth [12]: 16%
growth [13]: 54.1%
growth [14]: 36.6%
growth [15]: 24.6%
growth [16]: 17.7%
growth [17]: 34.1%
growth [18]: -18.3% (active)
growth [19]: 4.36% (active)
growth [20]: 31.5%

O=C(N/N=C\c1ccccc1S(=O)(=O)O)N/N=C/c1ccccc1S(=O)(=O)O
growth [1]: 106%
growth [2]: 97.9%
growth [3]: 105%
growth [4]: 102%
growth [5]: 112%
growth [6]: 102%
growth [7]: 101%
growth [8]: 111%
growth [9]: 93.2%
growth [10]: 102%
growth [11]: 104%
growth [12]: 105%
growth [13]: 95.5%
growth [14]: 99.8%
growth [15]: 99.9%
growth [16]: 96.3%
growth [17]: 106%
growth [18]: 98.1%
growth [19]: 102%
growth [20]: 101%

O=C(Nc1cc(Cl)ccc1O)c1cccc(Nc2ccnc(C(F)(F)F)c2)c1
growth [1]: 54.9%
growth [2]: 7.05% (active)
growth [3]: 53.1%
growth [4]: 34.1%
growth [5]: 65.8%
growth [6]: 55.2%
growth [7]: 2.92% (active)
growth [8]: 48.1%
growth [9]: 32.3%
growth [10]: 38.5%
growth [11]: 42.9%
growth [12]: 87.4%
growth [13]: 61.4%
growth [14]: 44%
growth [15]: 43.2%
growth [16]: 28.2%
growth [17]: 4.5% (active)
growth [18]: 15.5%
growth [19]: 38.5%
growth [20]: 88.1%

CS(=O)(=O)Nc1cc(-c2ccc3ncc(C#N)c(Nc4ccc(F)c(Cl)c4)c3c2)cnc1Cl
growth [1]: 10.2%
growth [2]: 16.2%
growth [3]: -38.6% (active)
growth [4]: -0.718% (active)
growth [5]: -39.2% (active)
growth [6]: 8.18% (active)
growth [7]: -28.2% (active)
growth [8]: -27.4% (active)
growth [9]: 4.72% (active)
growth [10]: 11.2%
growth [11]: 8.1% (active)
growth [12]: 1.84% (active)
growth [13]: -6.88% (active)
growth [14]: 14.3%
growth [15]: -15.4% (active)
growth [16]: 8.23% (active)
growth [17]: -90% (active)
growth [18]: -10.7% (active)
growth [19]: -53.7% (active)
growth [20]: 5.07% (active)

COc1ccc(-c2nc(-c3cn(C)c4ncccc34)cs2)cc1
growth [1]: 15.2% [100 µM]
growth [2]: 11% [100 µM]
growth [3]: -54.9% [100 µM] (active)
growth [4]: 15.9% [100 µM]
growth [5]: -12.6% [100 µM] (active)
growth [6]: 23.4% [100 µM]
growth [7]: -25.5% [100 µM] (active)
growth [8]: -67.2% [100 µM] (active)
growth [9]: 17.5% [100 µM]
growth [10]: -69.6% [100 µM] (active)
growth [11]: -1.17% [100 µM] (active)
growth [12]: -63.2% [100 µM] (active)
growth [13]: -3.6% [100 µM] (active)
growth [14]: 23.2% [100 µM]
growth [15]: 3.9% [100 µM] (active)
growth [16]: -28.2% [100 µM] (active)
growth [17]: -83.4% [100 µM] (active)
growth [18]: -20.1% [100 µM] (active)
growth [19]: -47.1% [100 µM] (active)
growth [20]: 37.9% [100 µM]

CSC(SC)=C(C#N)c1nc2ccccc2s1
growth [1]: 87.2%
growth [2]: 47.4%
growth [3]: 67.9%
growth [4]: 52.9%
growth [5]: 95.8%
growth [6]: 55.1%
growth [7]: 88.2%
growth [8]: 60.2%
growth [9]: 54%
growth [10]: 48.1%
growth [11]: 61.8%
growth [12]: 97.2%
growth [13]: 74.3%
growth [14]: 66.9%
growth [15]: 76.5%
growth [16]: 30%
growth [18]: 9.44% (active)
growth [19]: 84.1%
growth [20]: 38.8%

O=S(=O)(NCCCNc1nccc(-c2c(-c3cccc(F)c3)nc3occn23)n1)c1ccc(F)cc1
growth [1]: 55.9%
growth [2]: 13%
growth [3]: 43.6%
growth [4]: 60.9%
growth [5]: 63.6%
growth [6]: 44.5%
growth [7]: 89.5%
growth [8]: 87%
growth [9]: 43.6%
growth [10]: 35.7%
growth [11]: 58.3%
growth [12]: 21.9%
growth [13]: 73.5%
growth [14]: 84.9%
growth [15]: 56.1%
growth [16]: 29.4%
growth [17]: 32.7%
growth [18]: 26.5%
growth [19]: 44.7%
growth [20]: 64.2%
